This excerpt belongs to a sample that is enriched for hits.
Tgondii IFNg – T. gondii growth inhibition under IFN-gamma; Toxoplasma gondii growth in IFN-gamma-treated host cells; active compounds read low; activity change, negative = inhibition, % (concentration not given with the values); 3.8% of 69,000 active; AID 1259416; in the data active means activity change below about -70%, passing the limit was not always enough;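 further: host cells are HeLa cells infected with Toxoplasma gondii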
An asterisk follows results filed as active; ! = not confirmed by another sample.

SMILES	Tgondii IFNg
CN(Cc1cn[nH]c1-c1ccccc1)C(=O)c1cccc(C#CC(C)(C)O)c1	-5
O=C(Nc1ccccc1)N(Cc1ccc(Cl)cc1)Cc1nc2ccccc2c(=O)[nH]1	-46
CCSCC(C)NCc1ccccc1-n1ccnc1 (stereo not drawn)	13
O=C(Cn1ncc2c(N3CCN(c4ccccn4)CC3)ncnc21)NCc1cccnc1	11
CCOC(=O)c1noc2ncn(Cc3nc(-c4cccc(C)c4)oc3C)c(=O)c12	-6
Cc1cc(-n2cnnc2)ncc1-c1cccc2ccnn12	1
Cc1nnsc1C(=O)N1CCC(c2n[nH]c(=O)n2-c2ccccc2)CC1	0
C[C@H]1CN([C@@H](C)CO)C(=O)c2cccc(NC(=O)Nc3ccc(F)cc3)c2O[C@H]1CN(C)S(=O)(=O)c1ccc(Cl)cc1	-2
COc1ccccc1/C=C/CN1CCC(O)(c2cccc(C)c2)CC1	-12
CC12CCC3c4ccc(O)cc4C=CC3C1CCC2=O (stereo not drawn)	-88*
CN1CCN(C(=O)C2CC23C(=O)Nc2ccccc23)CC1 (stereo not drawn)	-22
CCc1nc(OCC(=O)Nc2cc(C)cc(C)c2)c2ccccc2n1	-6
S=c1sc2ccccc2n1CCn1c(=S)sc2ccccc21	23
Cc1ccc(-c2nc(CSc3nc4c(=O)[nH]cnc4n3-c3ccc(C)cc3)c(C)o2)cc1	-95*
Cc1noc(C)c1NC(=O)N(C)C[C@@H]1OCc2cn(nn2)CCCC(=O)N([C@@H](C)CO)C[C@H]1C	311
Cc1cccc(CN2CCCC3(CCN(S(=O)(=O)c4ccc(F)cc4)C3)C2)n1 (stereo not drawn)	-9
O=c1[nH]c(=O)n([C@H]2C[C@H](O)[C@@H](CO)O2)cc1F	-94*
Cc1nnsc1C(=O)N1CCCC(N(C)C)CC1 (stereo not drawn)	-3
C=CCNc1c(C(=O)OC)c(=O)[nH]c2ccc(F)cc12	32
CCN1c2cc(C)ccc2-n2cccc2C12CCN(C(=O)Nc1ccccc1C(F)(F)F)CC2	108
Cc1nc(-c2ccccn2)nc(N(C)c2ccccc2)c1Cl	-101*
Cc1nnsc1-c1noc(CS(=O)(=O)c2ccc(Cl)cc2)n1	40
COc1ccc(-c2nc3c(s2)CN(S(=O)(=O)c2ccc(F)cc2)CC3)cc1OC	18
Cc1ccc(-c2cc(-c3ccccc3)nc(N3CCCC3)n2)cc1	29
Cc1nc(C)c(C(=O)c2ccccc2)cc1C(=O)c1ccccc1	-10
SMILES	Tgondii IFNg
CCOc1ccc(CNc2nc(-c3nnc(-c4cccc(C)c4)o3)nc3ccccc23)cc1	-16
Cc1ccc(Nc2nc(C(=O)Nc3ccc(Cl)cc3)nc3ccccc23)cc1	44
CC(C(=O)NCCc1nc(-c2ccncc2)n[nH]1)c1ccccc1 (stereo not drawn)	-10
Cc1onc(-c2ccccc2)c1NC(=O)Nc1ccc(-n2ccc(C(F)(F)F)n2)cc1	-13
COc1ccc(Cl)cc1N1C(=N)SCC1=O	-2
O=C(NCc1ccco1)c1c(O)c2cccnc2n(-c2cccc(F)c2)c1=O	183
Cc1ccc(S(=O)(=O)Nc2ccc3c(c2)C(=O)N([C@@H](C)CO)C[C@@H](C)[C@@H](CN(C)Cc2ccc(C(F)(F)F)cc2)O3)cc1	-17
COc1ncccc1C(=O)N1CCOc2ccc(C(O)C(c3ccccc3)c3ccccc3)cc2C1 (stereo not drawn)	-6
Cc1cc(C)cc(S(=O)(=O)N2CCC3(CC2)NCCN=C3NCc2ccc(C(F)(F)F)cc2)c1	-52
CCc1cc(N2CCNC(C(=O)O)C2)nc(N2CCCCC2)n1 (stereo not drawn)	10
CC(=O)NC(c1ccccn1)C1CCC(CNC(=O)c2ccc(=O)[nH]n2)CC1 (stereo not drawn)	19
CCCn1cc(C(=O)N2C[C@H](N)C[C@H]2C(=O)NC)c(C)n1	-10
COc1ccc(S(=O)(=O)N2CCC3(CC2)Nc2cc(OC)ccc2-n2cccc23)cc1	18
OCC1(CCOc2ccccc2)CCCN(c2ncnc3nc[nH]c23)C1 (stereo not drawn)	-16
Cc1ccc(N(Cc2ccco2)S(=O)(=O)c2ccc(Cl)cc2)cc1	19
Cc1cccc(-c2nc(Cn3nnc(C(=O)NCc4ccc(C(C)C)cc4)c3C)c(C)o2)c1	-89*
Cc1cc(CN2CCN(c3c(Br)cnc4nc(-c5ccc(N6CCN(C)CC6)cc5)[nH]c34)CC2)no1	-74*
Cc1cccc(-c2nc(Cn3nnc(-c4nc(-c5ccc(OC(F)(F)F)cc5)no4)c3C)c(C)o2)c1	5
CCN(CC)CCOC(=O)c1ccc2c(c1)OCCO2	17
Cc1cc(C)n(CCC(=O)N2CCCC3(C2)NC(=O)c2ccccc2N3)n1 (stereo not drawn)	-51
CCn1c(=O)[nH]c2cc(Cl)c(Cl)cc21	-84*!
COc1ccc2[nH]c(C(=O)NC(C)c3ccc4c(c3)CCCO4)c(NC(C)=O)c2c1 (stereo not drawn)	15
O=C(C[C@H]1CC[C@@H]2[C@H](COC[C@@H](O)CN2CCc2ccccc2)O1)NCCCN1CCOCC1	6
CCCN1C(=O)CCc2cc(NC(=O)c3cccc(C#N)c3)ccc21	-17
Cc1nc(CCn2ccnc2-c2nc[nH]c2C)nc2c1CCC2	0
SMILES	Tgondii IFNg
COC(=O)C[C@](O)(CCCC(C)(C)O)C(=O)O[C@@H]1C(OC)=C[C@]23CCCN2CCc2cc4c(cc2[C@H]13)OCO4	-82*
O=C(CC1N=C2c3ccccc3N=C(SCc3cc(=O)n4ccccc4n3)N2C1=O)NCc1ccc(F)cc1 (stereo not drawn)	28
Cc1ccc(C)c(C(=O)Nc2ccc(-c3nc(Cn4nc(C)cc4C)c(C)o3)cc2)c1	-75*
CN1CCC(CN2CCN(C(c3ccccc3)c3ccccc3)CC2)CC1	-32
COC(=O)c1c(NCC(C)C)c2cc(F)ccc2[nH]c1=O	-30
CCCNC(=O)c1cc2c(c(-c3cccc(-c4cc5ccccc5o4)c3)n1)[C@@H](CCO)N(C(=O)NC(C)C)C2	-58
CC(=O)c1ccc(-c2ccc(N)c(C(=O)c3ccccc3)c2)cc1	-85*
O=C(CCC1C(=O)Nc2ccccc21)NCc1cc(Cl)c2c(c1)OCCCO2 (stereo not drawn)	1
Cc1ccc(NC(=O)c2nnn(Cc3nc(-c4cccc(Cl)c4)oc3C)c2C)c(Br)c1	134
CC(C)n1cnc2c(NCC3CC3)nc(C3CCN(C(=O)c4ccccc4)CC3)cc21	-82*
COCCn1nnnc1C(C(C)C)N1CCC(Cc2ccccc2)CC1 (stereo not drawn)	-2
